From PubChem BioAssay
Several values for one entry are separate records, joined by “and”; a condition that tells them apart may be missing. Equal entries are not always repeated. Activity calls are given as the source filed them. Rule as the data show it, unless noted: active = inhibition above about 80%; inactive = the rest.

Assays:
[1] = sensitizers of A549 cells to miR-34 induction, primary screen, imaging, A549 dox-inducible miR-34, nuclei and caspase counts (AID 1347080;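 active = compounds whose cell count with miR-34 switched on is under 0.7 times the count with it off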); conditions: A549 miR-34 inducible, Hoechst nuclei count, 48 h
[2] = survival rescue of mitochondrial mutant cells in low glucose, primary screen, MELAS cybrids, Rieske KO mouse fibroblasts, CellTiter-Glo (AID 1508586;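 active = mean z-score across replicates of 1.96 or higher in either the MELAS or the Rieske mutant cell line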;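 also: z relative to plate mean and SD of compound and empty wells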)
[3] = LFS_MB_P medulloblastoma growth inhibition, cell-based, chromothripsis tumors, cisplatin or BGB combos (AID 1671449); conditions: LFS_MB_P medulloblastoma cells;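 also: cells exposed for 96 hours; 0% = vehicle DMSO and 100% = killing by high DMSO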
[4] = HDN33 neuroblastoma growth inhibition, cell-based, chromothripsis tumors, cisplatin or BGB combos (AID 1671450); conditions: HDN33 neuroblastoma cells, stronger effect = higher value;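 also: cells exposed to compound for four days; 0% = vehicle DMSO and 100% = cell killing by high DMSO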
[5] = ICB984 medulloblastoma cell growth inhibition, synergistic combos for chromothripsis tumors, cisplatin or BGB combos (AID 1671451; call rule not given here;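 also: cells exposed for 96 hours before readout; 0% = vehicle DMSO and 100% = killing by high DMSO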); conditions: ICB984 medulloblastoma cells, drug combinations, stronger effect = higher value
[6] = LFS_MB_1R medulloblastoma cell growth inhibition, synergistic combos for chromothripsis tumors, cisplatin or BGB combos (AID 1671452); conditions: LFS_MB_1R medulloblastoma cells, stronger effect = higher value;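 also: cells exposed for 96 hours before readout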
[7] = HTB85 osteosarcoma cell growth inhibition, synergistic combos for chromothripsis tumors, BGB or cisplatin IC20 combos (AID 1671453); conditions: HTB85 osteosarcoma cells, drug combinations, stronger effect = higher value;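 also: cells exposed for 96 hours before readout; 0% = vehicle DMSO and 100% = high DMSO killing control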
[8] = CRL2098 osteosarcoma cell growth inhibition, synergistic combos for chromothripsis tumors, BGB or cisplatin IC20 combos (AID 1671454); conditions: CRL2098 osteosarcoma cells, drug combinations, stronger effect = higher value;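 also: cells exposed for 96 h before readout; 0% = vehicle DMSO and 100% = killing by high DMSO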
[9] = HD-MB03 medulloblastoma cell growth inhibition, synergistic combos for chromothripsis tumors, BGB or cisplatin IC20 combos (AID 1671455; in the data active = inhibition above about 83%;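 also: 0% = vehicle DMSO and 100% = high DMSO as cytotoxic control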); conditions: HD-MB03 medulloblastoma cells, stronger effect = higher value
[10] = UWB1.289 ovarian carcinoma cell growth inhibition, synergistic combos for chromothripsis tumors, BGB or cisplatin combos (AID 1671456); conditions: UWB1.289 ovarian carcinoma cells, stronger effect = higher value;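 also: cells exposed to compound for four days; 0% = vehicle DMSO and 100% = killing by high DMSO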
[11] = LFS_MB_2R medulloblastoma cell growth inhibition, synergistic combos for chromothripsis tumors, cisplatin combos (AID 1671457); conditions: LFS_MB_2R medulloblastoma cells, stronger effect = higher value;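 also: cells exposed to compound for four days before readout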
[12] = MDA-MB-436 breast carcinoma cell growth inhibition, synergistic combos for chromothripsis tumors, BGB or cisplatin combos (AID 1671458; call rule not given here;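 also: cells exposed for 96 hours; 0% = vehicle DMSO and 100% = killing by high DMSO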); conditions: MDA-MB-436 breast carcinoma growth inhibition, drug combinations, stronger effect = higher value
[13] = UWB1.289_BRCA1 ovarian cancer growth, cell-based, BGB or cisplatin combinations (AID 1671459); conditions: UWB1.289 BRCA1 ovarian carcinoma, drug combinations, stronger effect = higher value
[14] = human astrocyte viability loss, single and combined drugs, cytotoxicity control for chromothriptic childhood tumor combination screen, cell-based, BGB or cisplatin IC20 combos (AID 1671460); conditions: Human astrocytes, drug combinations, stronger effect = higher value;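 also: cells exposed to compounds for 96 hours before viability readout; 0% = vehicle and 100% = killing control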
[15] = growth inhibition of BT084 medulloblastoma cells, cell-based, ICGC_MB145, cisplatin and BGB IC40 combos (AID 1671461); conditions: drug combinations, stronger effect = higher value;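 also: cells exposed to drugs for 96 hours; 0% = vehicle DMSO and 100% = high DMSO full killing control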
[16] = growth inhibition of RCMB18 medulloblastoma cells, cell-based, cisplatin and BGB IC40 combos (AID 1671462); conditions: stronger effect = higher value;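 also: cells exposed to compound for four days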
[17] = growth inhibition of CRL1545 osteosarcoma cells, cell-based, cisplatin and BGB IC20 combos (AID 1671464); conditions: stronger effect = higher value;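 also: cells exposed to compound for 96 hours before readout; 0% = vehicle DMSO and 100% = high DMSO killing control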
[18] = hESC survival regulators, cell-based (AID 493140; call rule not given here;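 also: cells exposed to compounds for four days before counting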); conditions: human embryonic stem cell survival screen; stronger effect = higher value
[19] = liver-stage malaria parasite growth inhibition, primary screen, cell-based, HepG2, luciferase luminescence, HepG2 viability (AID 624349; in the data active = parasite load remaining mostly below about 12%, no sharp cut-off; inactive = mostly above about 10%;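 also: 100% = mean of DMSO negative control wells on the same plate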); conditions: P. berghei liver stage in HepG2, luciferase luminescence, concentration not given here; parasite load remaining: stronger effect = lower value; viability: measured here: HepG2 viability without parasites
[20] = stronger effect = lower value, cell number ratio, induced over uninduced
[21] = measured here: relative caspase fold change +Dox/-Dox
[22] = measured here: total cells with miR-34 induction, stronger effect = lower value
[23] = measured here: total cells without miR-34 induction
[24] = MELAS cybrid survival, CellTiter-Glo 48 h, stronger effect = higher value
[25] = Rieske KO mouse fibroblast survival, CellTiter-Glo 72 h
[26] = measured here: combination with BGB IC40, at 0.05 µM
[27] = measured here: with BGB IC20 combination, at 0.5 µM
[28] = measured here: with cisplatin IC20 combination, at 0.5 µM
[29] = measured here: combination with cisplatin, at 0.5 µM
[30] = measured here: combination with cisplatin, at 5 µM

CCCCN(Cc1ccc(C(=O)NO)cc1)C(=O)Nc1ccccc1
fold change [1, 20]: 0.983 (inactive)
fold change [1, 21]: 0.418
cell count [1, 22]: 4530
cell count [1, 23]: 4600
z-score [2, 24]: -0.565 (inactive)
z-score [2, 25]: 1.2
inhibition ([3]; at 0.5 µM, stronger effect = higher value): -20% (inactive) and -3.97% (inactive)
inhibition ([3]; measured here: combination with BGB IC20, at 0.005 µM): -3.67% and 7.55%
inhibition ([3]; measured here: combination with BGB IC40, at 0.005 µM): 4.04% and -3.84%
inhibition [3, 26]: 40.8% and 5.09%
inhibition ([3]; measured here: combination with cisplatin, at 0.5 µM, stronger effect = higher value): -30.1% and 27.1%
inhibition ([3]; measured here: combination with cisplatin, at 5 µM, stronger effect = higher value): 80.5% and 81.8%
inhibition ([4]; BGB combo, at 5 µM): 53.8% and 40.9%
inhibition ([4]; at 0.5 µM): 23.8% (inactive) and 15.6% (inactive)
inhibition ([4]; cisplatin combo, at 5 µM): 52.4% and 49.4%
inhibition [4, 27]: 24.6% and 6.38%
inhibition [4, 28]: 17.1% and 28%
inhibition ([4]; single agent, at 5 µM): 52.1% and 51.6%
inhibition ([5]; BGB IC20 combo, at 0.005 µM): -10.6% and 8.62%
inhibition ([5]; BGB IC40 combo, at 0.005 µM): -48.5% and 3.88%
inhibition ([5]; BGB IC40 combo, at 0.05 µM): 19.3% and 30.6%
inhibition ([5]; at 0.5 µM): -22.3% (inactive) and 1.78% (inactive)
inhibition ([5]; cisplatin combo, at 0.05 µM): 16.1% and 28.6%
inhibition ([5]; cisplatin combo, at 0.5 µM): -41.9% and 10.4%
inhibition ([5]; cisplatin combo, at 5 µM): -6.73% and -20.8%
inhibition ([5]; measured here: 5 uM single agent, at 5 µM): -6.18% and 2.93%
inhibition ([6]; at 0.5 µM): -0.52% (inactive) and 4.37% (inactive)
inhibition [6, 26]: -26.5% and -6.78%
inhibition [6, 29]: 3.43% and 2.01%
inhibition [6, 30]: 21.2% and 8.3%
inhibition ([7]; at 0.5 µM): 19.9% (inactive) and 9.96% (inactive)
inhibition ([7]; measured here: with BGB IC20, at 0.5 µM): 8.29% and 2.56%
inhibition ([7]; measured here: with BGB IC20, at 5 µM): 37.9% and 32.7%
inhibition ([7]; measured here: with cisplatin IC20, at 0.5 µM): 24.2% and 15.2%
inhibition ([7]; measured here: with cisplatin IC20, at 5 µM): 61.3% and 51.1%
inhibition ([7]; single agent, at 5 µM): 64% and 41.2%
inhibition ([8]; at 0.5 µM): -11.3% (inactive) and -33.3% (inactive)
inhibition ([8]; measured here: combination with BGB at IC20, at 0.5 µM): 5.14% and -65%
inhibition ([8]; measured here: combination with cisplatin at IC20, at 0.5 µM): 14.3% and -15.5%
inhibition ([9]; at 0.5 µM): 14.8% (inactive) and 3.61% (inactive)
inhibition ([9]; measured here: combo with BGB at IC20, at 0.5 µM): 8.17% and 6.08%
inhibition ([9]; measured here: combo with cisplatin at IC20, at 0.5 µM): 19.9% and -1.69%
inhibition ([10]; at 0.5 µM): 11.9% (inactive) and 3.45% (inactive)
inhibition ([10]; measured here: inhibition with BGB combination, at 0.05 µM): 1.66% and 3.63%
inhibition ([10]; measured here: inhibition with cisplatin combination, at 0.05 µM): -1.43% and -3.86%
inhibition ([11]; at 0.5 µM): -2.85% (inactive) and 5.34% (inactive)
inhibition [11, 29]: 10.6% and 13.6%
inhibition [11, 30]: 66.3% and 45%
inhibition ([12]; at 0.5 µM): 2.63% (inactive) and 5.38% (inactive)
inhibition ([12]; measured here: BGB combination, at 0.5 µM): -2.67% and 11.6%
inhibition ([12]; measured here: BGB combination, at 5 µM): 10.7% and 17.3%
inhibition ([12]; measured here: cisplatin combination, at 0.5 µM): 0.872% and -0.512%
inhibition ([12]; measured here: cisplatin combination, at 5 µM): 26% and 22.1%
inhibition ([13]; BGB combination, concentration series, at 5 µM): 53.9% and 55%
inhibition ([13]; at 0.5 µM): 11.3% (inactive) and 5.83% (inactive)
inhibition ([13]; cisplatin combination, concentration series, at 5 µM): 64.1% and 65%
inhibition ([14]; at 0.5 µM): 12.4% (inactive) and -2.38% (inactive)
inhibition ([14]; measured here: combo with BGB IC20, at 0.5 µM): 32.5% and 11.7%
inhibition ([14]; measured here: combo with cisplatin IC20, at 0.5 µM): 10.7% and -23.3%
inhibition ([15]; at 0.5 µM): 4.6% (inactive) and 18.3% (inactive)
inhibition ([15]; cisplatin combination, at 0.5 µM): 19.3% and 17.8%
inhibition ([15]; cisplatin combination, at 5 µM): 71.8% and 68.9%
inhibition ([15]; measured here: BGB IC40 combination 0.05 uM, at 0.05 µM): -5.38% and 25.6%
inhibition ([15]; single agent, at 5 µM): 45.6% and 57.8%
inhibition ([16]; at 0.5 µM): 12.4% (inactive) and 19.2% (inactive)
inhibition ([16]; cisplatin combo, at 5 µM): 43.7% and 48.5%
inhibition ([16]; measured here: BGB IC40 combination, at 0.05 µM): -4.7% and 0.072%
inhibition [16, 29]: 39% and 19%
inhibition ([16]; single agent, at 5 µM): 15.2% and 39.4%
inhibition ([17]; at 0.5 µM): -6.16% (inactive) and 6.99% (inactive)
inhibition [17, 27]: -21.4% and 15.9%
inhibition [17, 28]: 1.44% and 0.349%
inhibition ([17]; single agent, at 0.05 µM): -0.576% and -13%
inhibition ([17]; single agent, at 5 µM): 32.4% and 24.1%

CNCC(O)c1ccc(OC(=O)C(C)(C)C)c(OC(=O)C(C)(C)C)c1 (stereo not given)
survival [18]: 4.83 (inactive)
parasite load remaining [19]: 97.5% (inactive) and 55.6% (inactive)
viability [19]: 100% and 75.1%
fold change [1, 20]: 0.893 (inactive)
fold change [1, 21]: 0.873
cell count [1, 22]: 8640
cell count [1, 23]: 9680
z-score [2, 24]: -1.22 (inactive)
z-score [2, 25]: -0.55

CC(C)(C)NCC(O)COc1ccccc1C1CCCC1 (stereo not given)
survival [18]: 4.5 (inactive)
parasite load remaining [19]: 64.8% (inactive)
viability [19]: 78.7%
fold change [1, 20]: 0.898 (inactive)
fold change [1, 21]: 0.683
cell count [1, 22]: 7970
cell count [1, 23]: 8880
z-score [2, 24]: -0.603 (inactive)
z-score [2, 25]: -0.983

C=CCN1CCCC1CNC(=O)c1cc2[nH]nnc2cc1OC (stereo not given)
parasite load remaining [19]: 92.8% (inactive)
viability [19]: 100%
fold change [1, 20]: 0.836 (inactive) and 0.882 (inactive)
fold change [1, 21]: 1.28 and 0.705
cell count [1, 22]: 8730 and 8290
cell count [1, 23]: 10400 and 9410
z-score [2, 24]: -0.272 (inactive) and -0.0484 (inactive)
z-score [2, 25]: -0.199 and -0.148
